This note sets out measurements from PubChem BioAssay (NCI).

Each structure is given as a SMILES string. This is part of a sample that, as a whole, favours compounds with a hit. Of some 79,000 tested, about 15% had one in any assay. Calls of active or inactive are those of the source. Cut-off read from the data, not from the text of the source: active = growth inhibition above about 70%; inactive = the rest.

The nature of the assay: NCI Yeast Anticancer Drug Screen. Data for the wt1 strain (AID 149).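 Note: 0% = growth of vehicle-treated wt1 cultures.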 Conditions: S. cerevisiae wt1 strain (SPY 50644) growth inhibition, hits give high values. On the procedure: Growth inhibition of yeast strains with defined genetic alterations is measured as a screen for potential anti-cancer activity. Selected strains with alterations in DNA damage repair or cell cycle control were exposed to compounds and growth inhibition was measured relative to vehicle treated controls. The strain used in this assay is wt1

For `Nc1ccn(C2OC(COP(=O)(O)O)C(O)C2O)c(=O)n1` (stereo not given), the growth inhibition (at 1.2 µM) was -11% (inactive); the growth inhibition (at 3.7 µM) was 1% (inactive); the growth inhibition (at 11.0 µM) is 2% (inactive); the growth inhibition (at 33.0 µM) was 0% (inactive); the growth inhibition (at 100.0 µM) is 1% (inactive).
For the compound `CCCCCCCCCCCCCCCCOP(=O)(O)OCC(N)C(=O)O` (stereo not given), the growth inhibition reads like this: (at 1.2 µM) -19% (inactive); (at 3.7 µM) -22% (inactive); (at 11.0 µM) 39% (inactive); (at 33.0 µM) 98% (active); (at 100.0 µM) 97% (active).
In the same order, the values of `NC(=S)NC(=S)Nc1ccccc1` are -6% (inactive), -5% (inactive), -6% (inactive), 0% (inactive) and 16% (inactive).
Regarding `COC1CCC(O)C(/C=C/[N+](=O)[O-])C1` (stereo not given), the growth inhibition is 3% (inactive) (at 1.2 µM); 18% (inactive) (at 3.7 µM); 99% (active) (at 11.0 µM); 99% (active) (at 33.0 µM); 99% (active) (at 100.0 µM).
On to `CCOC(=O)CC1(C(=O)OCC)c2[nH]c3ccccc3c2CCN1Cc1ccccc1` (stereo not given), for which the growth inhibition runs as follows: (at 1.2 µM) -3% (inactive); (at 3.7 µM) -2% (inactive); (at 11.0 µM) -1% (inactive); (at 33.0 µM) -5% (inactive); (at 100.0 µM) 42% (inactive).
With `CCc1cc(O)c(Cl)c(C)c1Cl`, the growth inhibition reads like this: (at 1.2 µM) 7% (inactive); (at 3.7 µM) 21% (inactive); (at 11.0 µM) 14% (inactive); (at 33.0 µM) 20% (inactive); (at 100.0 µM) 87% (active).
In the same order, the values of `O=C(O)CNC(=S)Nc1ccccc1` are -52% (inactive), -52% (inactive), -47% (inactive), 43% (inactive) and 91% (active).
In the same order, the values of `COc1ccc2[nH]cc([C@@H]3C4CCC(C4)[C@H]3NCc3cccc(CN[C@H]4C5CCC(C5)[C@@H]4c4c[nH]c5ccc(OC)cc45)c3)c2c1` are -33% (inactive), -43% (inactive), -41% (inactive), -8% (inactive) and 93% (active).
